Assay outcomes from PubChem BioAssay.
In the library only some 18% were active in any assay of this set; here they are far more common.
RORg inh – qHTS for inhibitors of ROR gamma transcriptional activity. AID 2551, 2010. Potency, µM (series often up to 53.6 µM), inactives show top-dose activity change, negative = inhibition, usual class: inhibitors. 310,000 compounds, 5.4% hits. Nuclear receptor ROR-gamma (Mus musculus), P51450. Drosophila S2 Gal4-RORgamma UAS-luciferase reporter, 20 h; further: potency means the concentration at half of the fitted maximal effect; nearly all actives have a fitted effect of over 60% in size
Target sequence (P51450 whole entry, looked up, the tested form may be a part): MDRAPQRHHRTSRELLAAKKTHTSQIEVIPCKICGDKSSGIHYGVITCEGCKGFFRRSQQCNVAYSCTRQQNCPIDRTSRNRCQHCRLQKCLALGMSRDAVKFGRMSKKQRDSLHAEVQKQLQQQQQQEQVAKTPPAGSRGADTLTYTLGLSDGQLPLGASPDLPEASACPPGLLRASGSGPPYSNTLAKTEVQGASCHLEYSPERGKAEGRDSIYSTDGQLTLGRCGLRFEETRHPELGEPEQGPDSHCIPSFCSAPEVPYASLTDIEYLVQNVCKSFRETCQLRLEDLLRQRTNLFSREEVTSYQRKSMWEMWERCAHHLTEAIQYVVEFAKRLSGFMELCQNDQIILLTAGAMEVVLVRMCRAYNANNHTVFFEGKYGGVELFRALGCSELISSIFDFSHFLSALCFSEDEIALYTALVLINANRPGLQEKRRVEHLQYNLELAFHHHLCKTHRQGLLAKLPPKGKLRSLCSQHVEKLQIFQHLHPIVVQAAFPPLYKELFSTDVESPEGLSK
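Schneider cells (Drosophila), stable Gal4 DBD–ROR gamma + UAS-luc; 1 hr cmpd preincubation; Cu2+ induction 700 uM final; 20 hr ambient; luminescence.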
TDP1 cell noCPT – qHTS for Inhibitors of human tyrosyl-DNA phosphodiesterase 1 (TDP1): qHTS in cells in absence of CPT; 420,000 compounds, 15% hits; DT40 Tdp1-/- hTDP1 cells, no CPT, ATP luminescence, 48 h; AID 686978, 2013; Potency, µM (titrated, usually from 46.2 µM), inactives show at the highest dose activity change, negative = growth inhibition, actives largely listed as inhibitors; further: potency means the concentration at half of the fitted maximal effect; nearly all actives have a fitted effect of over 55% in size
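DT40 Tdp1-/-;hTDP1 cells, no CPT (DMSO vehicle only), 400 cells/well; compounds pin-transferred; ≥48 hr, 37 °C; CellTiter-Glo 30 min RT dark, luminescence read.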
IL-1B inflam inh – qHTS for Inhibitors of Inflammasome Signaling: IL-1-beta AlphaLISA Primary Screen; 360,000 compounds, 4.7% hits; activity change, % at 57.5 µM; THP-1 LPS/ATP IL-1B secretion, AlphaLISA, 16 h; hits give low values; in the data active means activity change below about -50%; inconclusive means mostly about -30% to -49%
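Secreted IL-1B measured by AlphaLISA bead assay after 16 h compound exposure of THP-1 cells; compounds (final up to 57.5 uM) added 1 h before LPS (250 ng/mL) and ATP (1.25 mM) stimulation; lower signal means less secretion.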
TDP1 cell CPT – qHTS for Inhibitors of human tyrosyl-DNA phosphodiesterase 1 (TDP1): qHTS in cells in presence of CPT; chicken DT40 Tdp1-/-;hTDP1 cells + 20 nM CPT, ATP luminescence, 48 h; Potency, µM (doses to about 46.2 µM), for the others: at the top dose activity change, negative = growth inhibition, actives largely listed as inhibitors; 420,000 compounds, 12% hits; further: potency means the concentration at half of the fitted maximal effect; nearly all actives have a fitted effect of over 55% in size
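Chicken DT40 Tdp1-/- cells stably complemented with human TDP1 were seeded at 400 cells/well in medium containing 20 nM camptothecin, exposed to pin-transferred compounds, and grown at 37 °C for at least 48 hr. Viability was read as ATP luminescence.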
LDHA block – qHTS assay for inhibitors of human lactate dehydrogenase | purified LDHA, NADH/diaphorase-resazurin fluorescence; hits give low values | activity change, % (values are at about 110 or 230 µM) | 480,000 compounds, 0.15% hits | AID 1347041, 2019; in the data active means activity change below about -30%; inconclusive means mostly about -25% to -30%;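 further: plate controls were DMSO wells for no effect and wells without enzyme for full effect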
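Remaining NADH was detected by diaphorase (0.133 mg/mL) converting 37 µM resazurin to fluorescent resorufin, read at 0 and 20 minutes. The preceding 5-minute room-temperature reaction used 2 nM LDHA, 0.2 mM sodium pyruvate and 0.06 mM NADH at pH 7.4.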
VP16 counter – VP16 counterscreen qHTS for inhibitors of ROR gamma transcriptional activity; Drosophila S2 Gal4-VP16 UAS-luciferase, luminescence, 20 h; Potency, µM (top dose mostly 53.6 µM), for inactives: at the top dose activity, negative = inhibition, usual class: inhibitors; 310,000 compounds, 3.5% hits;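 further: Gal4-VP16 expression switched on by copper sulfate through the metallothionein promoter; potency means the concentration at half of the fitted maximal effect; nearly all actives have a fitted effect of over 50% in size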
Starred values were filed as active, the others as inactive; u = inconclusive; x = no result given; [ ] = remark or other dose. Unless noted, the call rests on the fitted dose curve; in most records, active means well fitted curve in the direction sought with a large enough effect; inconclusive means small, poorly fitted or top-dose-only effect, or another doubt; inactive means no such curve, though single readings can be large; an effect the other way counts as inactive or inconclusive. Unless noted, on the % scale 0 is the no-effect control and ±100 the full control effect.

SMILES	RORg inh	TDP1 cell noCPT	IL-1B inflam inh	TDP1 cell CPT	LDHA block	VP16 counter
Cn1c(=O)c2cc(NC(=S)NC3CCCCC3)ccc2n1Cc1ccc(Cl)cc1	x	23.1µM*	-57.0*	u	-4.2	x
COc1ccccc1NC(=O)CN1CCC(c2nc3ccccc3[nH]2)CC1	7.8%	14.6µM*	27.4	u	-10.5	11.7%
COCC(=O)N/N=C/c1ccc(Sc2nc3ccccc3s2)o1	1.7%	u	1.2	-18.9%	-0.4	-9.7%
COc1ccc(C(=O)CCC(=O)OCC(=O)c2ccc(Cl)cc2)cc1	x	x	x	x	-2.7	x
CCn1c(=O)c2cc(C(=O)N(C)c3ccc(OC)cc3OC)sc2c2ccccc21	19.4%	13µM*	-7.3	u	-1.0	3.1%
COc1cc2c(cc1NC(=S)NC(=O)c1c(OC)cccc1OC)oc1ccccc12	3.55µM*	u	14.6	u	-3.5	u
CC(C(=O)N1CCc2ccccc2C1)N(C)Cc1c(F)cccc1Cl (stereo unspecified)	x	x	x	x	6.0	x
O=C(Nc1ccc(Cl)cc1)c1ccc(-n2cnc3ccccc3c2=O)cc1	x	x	x	x	0.1	x
Cc1ccc2c(c1)C(c1ccccc1)N(C(=O)c1ccc(Br)o1)CC(=O)N2 (stereo unspecified)	-9.7%	20.6µM*	-11.4	20.6µM*	-4.5	6.0%
COCCn1c(SCc2ccc(C(=O)OC)o2)nnc1-c1c[nH]c2ccccc12	7.8%	u	-16.6	-20.2%	-1.0	11.6%
O=C(N/N=C/c1ccncc1)c1cc2ccccc2o1	37.3%	-7.2%	-52.5*	4.7%	-5.1	-2.8%
O=C(CCC(=O)Nc1cccc([N+](=O)[O-])c1)N/N=C/c1cccs1	19.8%	3.7%	20.5	-6.3%	-0.6	-11.5%
Cc1ccc(-c2noc(C3CCCN(C(=O)c4ccccc4Br)C3)n2)cc1 (stereo unspecified)	u	20.6µM*	5.2	u	-10.2	u
CCOC(=O)CSCc1csc(CC(=O)Nc2ccccc2C)n1	x	13.1%	0.0	-17.4%	-0.6	x
Cc1ccc(NC(=O)c2ccc([N+](=O)[O-])o2)cc1S(=O)(=O)N1CCOCC1	-14.9%	4.61µM*	-94.2*	5.17µM*	13.5	-20.6%
CCc1ccccc1C1C(=O)c2ccccc2C1=O	x	-34.7%	-13.1	-3.5%	-9.3	x
COc1ccc(OCC(=O)NCC(c2ccc(Cl)cc2)N2CCCCC2)cc1 (stereo unspecified)	x	u	x	20.6µM*	-2.3	x
O=C(OCC(=O)N1CCN(S(=O)(=O)c2ccc(Cl)cc2)CC1)c1ccc([N+](=O)[O-])o1	-7.2%	u	u	18.4µM*	9.3	-13.8%
Cc1cccc2c1N(CCOc1ccccc1Cl)C(=O)C2=O	-5.8%	2.59µM*	-8.4	2.59µM*	2.3	-3.6%
CCNc1c(NC(=O)Nc2cccc(C)c2)c(=O)oc2ccccc12	x	x	x	x	-2.1	x
COc1ccc(/C=N/NC(=O)CCn2c3ccccc3c3ccccc32)cc1O	28.8%	1.64µM*	-6.3	1.46µM*	4.3	0.1%[0.365 µM]
COC(=O)C(NC(=O)c1ccccc1)(Nc1nc(C2CC2)cs1)C(F)(F)F (stereo unspecified)	x	x	x	x	-0.8	x
CN(C(=O)c1ccc(NC(=O)Cc2ccc(NC(=O)C3CCN(C(=O)C4CCCC4)CC3)cc2)cc1)C1CCCC1	x	u	-17.5	u	-0.9	x
CCOCCCNC(=O)C(c1ccc(C)cc1)N(Cc1ccc2c(c1)OCO2)C(=O)c1ccc(NC(C)=O)cc1 (stereo unspecified)	x	u	x	14.6µM*	-3.0	x
